NSD2 inh = NSD2 (human) methyltransferase inhibition; O96028; NSD2 peptide methylation, AlphaScreen, 120 min; inhibition, % at 12.5 µM; 310,000 compounds, 0.54% hits; in the data active = inhibition above about 50%
RAD52 inh = blocks human RAD52 DNA annealing; P43351; recombinant RAD52 DNA annealing, FRET fluorescence; inhibition, % at 18.7 µM; 360,000 compounds, 0.46% hits; AID 651710;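 active = every replicate showing at least 50% inhibition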
Target sequence (P43351 whole entry, looked up): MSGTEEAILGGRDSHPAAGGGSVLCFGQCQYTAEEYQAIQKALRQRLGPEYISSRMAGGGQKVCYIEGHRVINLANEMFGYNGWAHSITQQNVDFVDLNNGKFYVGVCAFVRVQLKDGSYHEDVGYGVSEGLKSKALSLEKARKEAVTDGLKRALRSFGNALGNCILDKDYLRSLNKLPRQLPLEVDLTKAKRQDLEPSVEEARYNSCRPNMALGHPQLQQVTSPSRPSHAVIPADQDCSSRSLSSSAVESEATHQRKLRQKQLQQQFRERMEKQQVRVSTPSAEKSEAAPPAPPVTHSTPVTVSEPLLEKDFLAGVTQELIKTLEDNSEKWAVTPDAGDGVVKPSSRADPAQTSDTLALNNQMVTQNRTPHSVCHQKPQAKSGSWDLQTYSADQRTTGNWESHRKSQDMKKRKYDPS
AF4-AF9 inh = inhibitors of human MLL-AF4/AF9 interaction; P42568; AlphaScreen, biotin-AF4 peptide binding to FLAG-AF9; inhibition, % at 10 µM; 350,000 compounds, 0.47% hits;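 active = every replicate reaching a set inhibition limit, whatever the replicate mean, cut at about 25% in these data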
Casp6 inh = inhibitors of human caspase-6. P55212. purified caspase-6, Z-VEID-R110 cleavage fluorescence. inhibition, % at 12.5 µM. 350,000 compounds, 0.53% hits;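 active = mean inhibition across replicates at least about 35%, with every replicate also reaching that limit, limit read from the data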
Target sequence (P55212 24-179 limits assumed): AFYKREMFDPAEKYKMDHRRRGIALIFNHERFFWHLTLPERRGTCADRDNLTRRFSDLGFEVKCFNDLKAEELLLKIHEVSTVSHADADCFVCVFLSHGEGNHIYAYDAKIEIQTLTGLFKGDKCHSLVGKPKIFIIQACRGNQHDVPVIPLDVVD
Target sequence (P55212 194-293 limits assumed): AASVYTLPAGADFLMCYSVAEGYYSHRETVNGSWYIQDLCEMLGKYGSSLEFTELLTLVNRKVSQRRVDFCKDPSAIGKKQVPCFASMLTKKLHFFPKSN
rRNA inh HTS = inhibits bacterial ribosomal RNA function over humanized ribosomes; E. coli WT GFP vs humanized-ribosome RFP mutants, fluorescence, 24 h; active compounds read low; DMSO median 0, no signal -100; GFP signal change (wild-type ribosome), % (concentration not given with the values); 350,000 compounds, 1.6% hits;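 active = significant combined selectivity score with lowered wild-type GFP, culture density cut under 30%, mutant RFP and density less affected; inactive = any of these conditions unmet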
Large screens that a line does not name were inactive. Only some compounds are listed: those with a hit (about 2.5% of all), similar ones and a draw of the others.

CN(Cc1c(C(=O)N/N=C/c2ccc(O)cc2)nnn1-c1nonc1N)c1ccccc1	rRNA inh HTS -27
Cc1ccc(S(=O)(=O)N[C@H]2CC[C@H](CC(=O)NCCCN(C)C)O[C@H]2CO)cc1	none (no result: NSD2 inh)
CCSc1nc2c(cnn2-c2ccccc2)c(=O)n1N	rRNA inh HTS -17 (no result: AF4-AF9 inh)
CCOC(=O)c1cnc2c(c(C)nn2C)c1Oc1cc(Cl)cc(Cl)c1	none
COc1cc(NC(=O)C(c2ccccc2)c2ccccc2)c(C(=O)O)cc1OC	rRNA inh HTS -24
c1ccc(Nc2nc(-c3ccccc3)nc3ccccc23)cc1	none
Cc1ccc(C(=O)NC(=C(Cl)Cl)S(=O)(=O)c2ccc(C)cc2)cc1	none (no result: RAD52 inh, AF4-AF9 inh, Casp6 inh, rRNA inh HTS)
CCN(CC)CCN(Cc1cc2cc3c(cc2[nH]c1=O)OCO3)C(=S)NCCCOC	none
O=C1N/C(=N/S(=O)(=O)Cc2ccccc2)S/C1=C/c1ccc2c(c1)OCO2	rRNA inh HTS -40.1
CC(C)c1ccc(OCC(=O)NNC(=O)c2cnccn2)cc1	rRNA inh HTS -28
Cc1cc(N)n(-c2ccc(S(=O)(=O)c3ccc(C(C)C)cc3)cc2)n1	rRNA inh HTS -25.9
Cc1nc(C)n(C(Oc2ccc(Cl)cc2Cl)C(=O)C(C)(C)C)n1 (centres undefined)	rRNA inh HTS -18
COc1ccccc1C(=O)COC(=O)c1ccccc1O	none
CCCC#Cc1ccc2c(c1)O[C@@H](CN(C)S(=O)(=O)c1cccc(OC)c1)[C@@H](C)CN([C@H](C)CO)S2(=O)=O	none (no result: NSD2 inh, RAD52 inh, AF4-AF9 inh, Casp6 inh)
Cc1nc2ccc(NC(=O)CCC3CCCC3)cc2s1	Casp6 inh 81.1
CN(C)CC(=O)Nc1ccc2c(c1)[C@H]1C[C@@H](CC(=O)N3CCc4ccccc4C3)O[C@H](CO)[C@H]1O2	none (no result: NSD2 inh)
COc1ccc(Cn2ccnc2)cc1Br	none (no result: RAD52 inh, AF4-AF9 inh, Casp6 inh, rRNA inh HTS)
CCOC(=O)c1sc(N(Cc2ccccc2)C(=O)CCl)nc1C	none (no result: NSD2 inh)
COC(=O)C[C@@H]1CC[C@@H]2[C@@H](COc3ccc(NC(=O)c4ccccc4)cc3C(=O)N2C)O1	none (no result: NSD2 inh)
Cc1[nH]nc(C(=O)NN=Cc2ccccc2Cl)c1N=NN(C)C	rRNA inh HTS -21.0
C[C@@H]1CN([C@H](C)CO)C(=O)c2cccc(NC(=O)Nc3ccc(F)cc3)c2O[C@@H]1CN(C)Cc1ccc(-c2ccccc2)cc1	none (no result: NSD2 inh)
Cc1ccc(Cl)cc1NC(=O)CSc1sc2c(O)cc(=O)[nH]c2c1C#N	Casp6 inh 44
Cc1ccc(CN(CC(O)COc2cccc3[nH]cc(C)c23)C(C)(C)C)cc1 (centres undefined)	AF4-AF9 inh 29 (no result: NSD2 inh)
CNC[C@H]1Oc2ccc(NC(=O)Cn3cnnn3)cc2C(=O)N([C@@H](C)CO)C[C@@H]1C	none (no result: NSD2 inh)
Cc1ccc(Sc2ccc(S(=O)(=O)Nc3ccc(CC(=O)O)cc3)cc2)cc1C	Casp6 inh 41
COc1ccc(OCC2c3cc(OC)c(OC)cc3CCN2C(=O)C(C)C)cc1 (centres undefined)	rRNA inh HTS -24
C[C@@H](NC(=O)C[C@@H]1C=C[C@@H](NC(=O)Cc2ccccn2)[C@@H](CO)O1)c1ccccc1	none (no result: NSD2 inh)
CS(=O)(=O)Nc1ccc2c(c1)[C@@H]1C[C@@H](CC(=O)NCc3ccccn3)O[C@@H](CO)[C@@H]1O2	none (no result: NSD2 inh)
COC(=O)c1c(C)[nH]c(C(=O)C(C)OC(=O)C2CC(=O)N(c3ccc(C)cc3)C2)c1C (centres undefined)	rRNA inh HTS -23
O=C(O)CC1(CC(=O)Nc2ccc(F)c(Cl)c2)CCCCC1	rRNA inh HTS -23 (no result: NSD2 inh)
CN(C)C(=O)c1cc2c(c(-c3cccc(-c4ccccc4F)c3)n1)[C@H](CCO)N(S(C)(=O)=O)C2	none (no result: NSD2 inh)
CO[C@H]1CN(C)C(=O)c2ccc(NS(C)(=O)=O)cc2OC[C@H](C)N(C(=O)C2CCOCC2)C[C@@H]1C	none (no result: NSD2 inh)
O=[N+]([O-])c1ccc(O)c(/C=N/Nc2nc3ccccc3[nH]2)c1	AF4-AF9 inh 32.1
Cc1ccc2nc(SCC(=O)N(CC(C)C)c3c(N)n(Cc4ccccc4)c(=O)[nH]c3=O)[nH]c2c1	AF4-AF9 inh 27
COc1cccc(OC)c1OCCCOc1cccc2cccnc12	rRNA inh HTS -29
O=C(Nc1nnc(Cc2c[nH]c3ccccc23)s1)c1ccc(Cl)cc1Cl	Casp6 inh 58
CN1C(=O)c2cc(NC(=O)Nc3ccccc3)ccc2OC[C@@H]2O[C@H](CC(=O)O)CC[C@H]21	none (no result: NSD2 inh, RAD52 inh, AF4-AF9 inh, Casp6 inh)
CCC(=O)N(C)C[C@H]1Oc2cc(-c3cncnc3)ccc2S(=O)(=O)N([C@@H](C)CO)C[C@@H]1C	none (no result: NSD2 inh)
CC(C)NC(=O)Nc1ccc2c(c1)C(=O)N([C@@H](C)CO)C[C@H](C)[C@@H](CN(C)CC1CCCCC1)OCCCC[C@H](C)O2	none (no result: NSD2 inh)
O=C(CSc1nccc(=O)[nH]1)NCc1ccco1	Casp6 inh 42 (no result: NSD2 inh)
Cc1noc(C)c1NC(=O)Nc1ccc2c(c1)CC(=O)N([C@@H](C)CO)C[C@@H](C)[C@H](CN(C)C(=O)Nc1ccccc1)O2	none (no result: NSD2 inh)
CCOc1ccc(-c2nnc(SCC(=O)N3CCNC3=O)o2)cc1	AF4-AF9 inh 28
CCOC(=O)c1ccc(-n2c(N)c(C(=O)NCc3ccco3)sc2=S)cc1	rRNA inh HTS -26
CCn1cc(CN2CCCC(CNS(=O)(=O)c3ccc(OC)cc3)C2)cn1 (centres undefined)	none
COc1ccc(NC(=O)C2CC3C=CC2C3)c([N+](=O)[O-])c1 (centres undefined)	rRNA inh HTS -21.8
CCSc1nnnn1-c1ccccc1	none (no result: AF4-AF9 inh)
Cc1nc([N+](=O)[O-])c(Br)n1CC(=O)c1ccc(Cl)cc1	none (no result: RAD52 inh, AF4-AF9 inh, Casp6 inh, rRNA inh HTS)
C[C@@H]1CN([C@@H](C)CO)C(=O)c2cc(NC(=O)NC3CCCCC3)ccc2O[C@H]1CN(C)Cc1ccc(C(=O)O)cc1	none (no result: NSD2 inh)
Cn1cnc(S(=O)(=O)N2C[C@H](O)COC[C@@H]3O[C@@H](CC(=O)NC4CCCC4)CC[C@H]32)c1	none (no result: NSD2 inh)
COc1cccc(NC(=O)CN(C)C(=O)CCCc2c[nH]c3ccccc23)c1	none
Cc1ccc(-n2c(O)c(C=Nc3ccccc3-c3n[nH]c(=S)[nH]c3=O)c3ccccc3c2=O)c(C)c1	none
COc1ccc(-n2c(-c3ccc(Cl)cc3Cl)n[nH]c2=S)c(OC)c1	rRNA inh HTS -32
Cc1ccc(C(=O)Nc2ccc(O)cc2C(=O)O)cc1C	rRNA inh HTS -25
C=CCC(NCc1ccccc1)c1ccc(C)o1 (centres undefined)	none (no result: RAD52 inh, AF4-AF9 inh, Casp6 inh, rRNA inh HTS)
O=C(CN1CCOCC1)N[C@H]1CC[C@H](CCNC(=O)C2CCC2)O[C@H]1CO	AF4-AF9 inh 43 (no result: NSD2 inh)
C[C@H]1CN([C@@H](C)CO)C(=O)c2cc(-c3ccc(F)cc3)cnc2O[C@@H]1CN(C)C(=O)c1ccncc1	none (no result: NSD2 inh, RAD52 inh, AF4-AF9 inh, Casp6 inh)
Cc1cccc(S(=O)(=O)N[C@H]2CC[C@@H](CCNC(=O)CCN3CCCCC3)O[C@@H]2CO)c1	none (no result: NSD2 inh)
